# Laboratory results: paper PMC7862700, “An all-to-all approach to the identification of sequence-specific readers for epigenetic DNA modifications on cytosine”
# Tests used:
# Experiment in all cases: DAPPL (digital affinity profiling via proximity ligation, sequencing); 10 mM Tris-HCl pH 7.5, 50 mM NaCl, 1 mM DTT, 4% glycerol, room temperature, 30 min; GST-TFs on glutathione beads, 16-mer random dsDNA library, 0.1% formaldehyde crosslink after washing; high values mean tight binding
# FEV = target: T1, FEV (Homo sapiens, UniProt Q99581 1-238); settings: protein: recombinant; tags: N-terminal GST; dsDNA, one strand shown
# T1 sequence: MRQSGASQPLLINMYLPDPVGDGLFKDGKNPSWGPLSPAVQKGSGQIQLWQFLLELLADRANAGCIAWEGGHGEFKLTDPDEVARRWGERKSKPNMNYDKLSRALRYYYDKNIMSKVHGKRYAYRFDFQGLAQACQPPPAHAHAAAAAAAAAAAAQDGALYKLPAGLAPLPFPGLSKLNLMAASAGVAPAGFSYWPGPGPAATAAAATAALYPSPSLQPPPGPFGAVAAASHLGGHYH
# Method in brief: (§1)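 In yeast, human transcription factors were expressed with a GST fusion, then pulled down on glutathione beads and given DNA barcodes. Pooled with a tag-only sample, they were exposed to 200 nmole of a 16-mer random double-stranded DNA library (Tris/NaCl/DTT/glycerol buffer, room temperature, 30 min), washed, crosslinked with 0.1% formaldehyde, proximity-ligated using BsaI/T4 ligase for 1 h at 37 °C, PCR-amplified and read on an Illumina NextSeq500. Each hexamer's frequency of reads for a factor, divided by the matching frequency for the tag-only sample, gives the binding signal.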
# ETV5 = ETV5 (Homo sapiens, UniProt P41161 1-510); settings: protein: recombinant; tags: N-terminal GST; dsDNA, one strand shown
# Method in brief: as §1
# HSF1 = HSF1 (Homo sapiens, UniProt Q00613 1-529); settings: protein: recombinant; tags: N-terminal GST; chain copies: 3; dsDNA, one strand shown
# Method in brief: as §1
# SPIC = target: T2, SPIC (Homo sapiens, UniProt Q8N5J4 1-248); settings: protein: recombinant; tags: N-terminal GST; dsDNA, one strand shown
# T2 sequence: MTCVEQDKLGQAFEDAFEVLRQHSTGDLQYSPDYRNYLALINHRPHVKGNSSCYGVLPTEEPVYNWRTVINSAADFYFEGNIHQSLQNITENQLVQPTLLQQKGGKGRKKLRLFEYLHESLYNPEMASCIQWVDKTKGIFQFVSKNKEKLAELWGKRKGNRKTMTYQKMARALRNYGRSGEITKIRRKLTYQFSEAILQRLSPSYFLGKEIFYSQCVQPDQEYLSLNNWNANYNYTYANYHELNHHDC
# Method in brief: as §1
# ELF4 = ELF4 (Homo sapiens, UniProt Q99607 1-663); settings: protein: recombinant; tags: N-terminal GST; dsDNA, one strand shown
# Method in brief: as §1
# ELK4 = target: T3, ELK4 (Homo sapiens, UniProt P28324-2 1-405); settings: protein: recombinant; tags: N-terminal GST; dsDNA, one strand shown
# T3 sequence: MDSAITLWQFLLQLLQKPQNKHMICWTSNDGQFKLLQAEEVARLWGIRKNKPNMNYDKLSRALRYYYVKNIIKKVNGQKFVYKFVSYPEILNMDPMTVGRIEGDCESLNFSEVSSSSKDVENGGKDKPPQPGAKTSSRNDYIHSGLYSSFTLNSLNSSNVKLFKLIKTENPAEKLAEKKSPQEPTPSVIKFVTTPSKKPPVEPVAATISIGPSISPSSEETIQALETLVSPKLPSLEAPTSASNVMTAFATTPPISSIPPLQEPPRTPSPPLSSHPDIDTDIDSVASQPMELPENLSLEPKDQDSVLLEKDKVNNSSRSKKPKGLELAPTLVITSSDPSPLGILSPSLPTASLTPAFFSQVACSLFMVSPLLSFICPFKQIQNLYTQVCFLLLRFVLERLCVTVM
# Method in brief: as §1
# ETV2 = target: T4, ETV2 (Homo sapiens, UniProt O00321 1-342); settings: protein: recombinant; tags: N-terminal GST; dsDNA, one strand shown
# T4 sequence: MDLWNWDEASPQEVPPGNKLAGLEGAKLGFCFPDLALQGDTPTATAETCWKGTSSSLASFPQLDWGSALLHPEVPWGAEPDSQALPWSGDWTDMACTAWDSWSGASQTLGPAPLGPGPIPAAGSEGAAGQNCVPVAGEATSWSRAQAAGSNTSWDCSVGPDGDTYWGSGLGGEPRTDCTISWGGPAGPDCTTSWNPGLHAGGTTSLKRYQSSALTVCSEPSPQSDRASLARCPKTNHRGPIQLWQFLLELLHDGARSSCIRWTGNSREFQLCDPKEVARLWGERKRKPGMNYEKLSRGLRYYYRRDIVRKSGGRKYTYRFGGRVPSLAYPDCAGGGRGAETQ
# Method in brief: as §1
# ELF3 = target: T5, ELF3 (Homo sapiens, UniProt P78545 1-371); settings: protein: recombinant; tags: N-terminal GST; dsDNA, one strand shown
# T5 sequence: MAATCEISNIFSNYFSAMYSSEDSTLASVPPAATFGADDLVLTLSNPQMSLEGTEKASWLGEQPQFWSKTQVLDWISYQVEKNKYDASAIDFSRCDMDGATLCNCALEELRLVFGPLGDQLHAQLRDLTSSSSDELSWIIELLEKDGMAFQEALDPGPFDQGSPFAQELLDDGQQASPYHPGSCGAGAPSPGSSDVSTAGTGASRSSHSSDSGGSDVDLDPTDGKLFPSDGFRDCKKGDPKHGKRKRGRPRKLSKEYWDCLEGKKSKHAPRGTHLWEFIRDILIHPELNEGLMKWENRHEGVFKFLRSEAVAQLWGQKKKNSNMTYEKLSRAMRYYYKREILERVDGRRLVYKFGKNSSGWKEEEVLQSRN
# Method in brief: as §1
# ETV1 = ETV1 (Homo sapiens, UniProt P50549 1-477); settings: protein: recombinant; tags: N-terminal GST; dsDNA, one strand shown
# Method in brief: as §1
# ERF = target: T6, ERF (Homo sapiens, UniProt P50548 1-548); settings: protein: recombinant; tags: N-terminal GST; dsDNA, one strand shown
# T6 sequence: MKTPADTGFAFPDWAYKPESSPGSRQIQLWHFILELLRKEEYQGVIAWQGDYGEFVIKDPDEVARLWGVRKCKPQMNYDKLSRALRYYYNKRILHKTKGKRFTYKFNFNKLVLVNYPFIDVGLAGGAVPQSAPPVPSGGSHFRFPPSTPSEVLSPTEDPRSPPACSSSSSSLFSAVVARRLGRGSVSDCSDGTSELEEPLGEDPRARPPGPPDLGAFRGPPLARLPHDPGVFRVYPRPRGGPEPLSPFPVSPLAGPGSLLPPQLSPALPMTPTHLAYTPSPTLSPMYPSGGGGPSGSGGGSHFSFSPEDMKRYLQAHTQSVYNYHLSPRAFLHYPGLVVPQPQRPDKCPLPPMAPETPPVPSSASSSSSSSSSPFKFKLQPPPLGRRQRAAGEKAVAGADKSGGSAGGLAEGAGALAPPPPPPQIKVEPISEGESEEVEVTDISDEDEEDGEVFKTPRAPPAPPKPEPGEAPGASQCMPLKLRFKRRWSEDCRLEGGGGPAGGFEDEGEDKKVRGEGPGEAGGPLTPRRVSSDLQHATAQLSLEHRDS
# Method in brief: as §1
# ETV3L = target: T7, ETV3L (Homo sapiens, UniProt Q6ZN32 1-361); settings: protein: recombinant; tags: N-terminal GST; dsDNA, one strand shown
# T7 sequence: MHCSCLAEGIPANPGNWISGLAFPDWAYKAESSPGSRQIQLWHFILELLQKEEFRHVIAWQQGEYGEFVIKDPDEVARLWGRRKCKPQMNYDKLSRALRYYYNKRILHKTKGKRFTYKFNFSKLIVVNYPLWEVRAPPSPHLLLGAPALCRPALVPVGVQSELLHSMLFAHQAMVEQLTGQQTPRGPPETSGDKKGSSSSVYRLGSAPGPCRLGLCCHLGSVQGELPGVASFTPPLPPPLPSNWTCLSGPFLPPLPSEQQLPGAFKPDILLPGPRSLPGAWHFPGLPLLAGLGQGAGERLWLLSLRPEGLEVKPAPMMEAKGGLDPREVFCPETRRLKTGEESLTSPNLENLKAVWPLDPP
# Method in brief: as §1
# ETS2 = target: T8, ETS2 (Homo sapiens, UniProt P15036 1-469); settings: protein: recombinant; tags: N-terminal GST; dsDNA, one strand shown
# T8 sequence: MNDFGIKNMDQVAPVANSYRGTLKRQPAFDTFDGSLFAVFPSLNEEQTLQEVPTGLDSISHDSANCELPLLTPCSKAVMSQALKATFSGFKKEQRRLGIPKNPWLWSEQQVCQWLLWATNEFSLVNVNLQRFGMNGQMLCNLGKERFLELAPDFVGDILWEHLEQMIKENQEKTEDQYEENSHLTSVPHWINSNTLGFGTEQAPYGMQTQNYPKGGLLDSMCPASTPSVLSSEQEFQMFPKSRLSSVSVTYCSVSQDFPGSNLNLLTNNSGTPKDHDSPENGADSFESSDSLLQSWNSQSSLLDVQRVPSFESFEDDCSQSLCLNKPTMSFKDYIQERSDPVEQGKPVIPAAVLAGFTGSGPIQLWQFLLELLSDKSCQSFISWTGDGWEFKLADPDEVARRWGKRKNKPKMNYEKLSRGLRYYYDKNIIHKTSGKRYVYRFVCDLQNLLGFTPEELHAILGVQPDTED
# Method in brief: as §1
# SPDEF = target: T9, SPDEF (Homo sapiens, UniProt O95238 1-335); settings: protein: recombinant; tags: N-terminal GST; dsDNA, one strand shown
# T9 sequence: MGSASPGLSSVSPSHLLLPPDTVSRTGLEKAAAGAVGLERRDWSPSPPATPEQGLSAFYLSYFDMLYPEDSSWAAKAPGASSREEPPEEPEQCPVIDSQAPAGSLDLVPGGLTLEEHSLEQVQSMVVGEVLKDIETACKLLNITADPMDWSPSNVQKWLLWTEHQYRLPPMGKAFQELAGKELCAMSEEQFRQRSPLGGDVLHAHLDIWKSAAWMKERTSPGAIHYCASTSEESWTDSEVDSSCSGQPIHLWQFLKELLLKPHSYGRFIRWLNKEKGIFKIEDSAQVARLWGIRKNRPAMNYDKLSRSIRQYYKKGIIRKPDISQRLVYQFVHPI
# Method in brief: as §1
# ETV7 = target: T10, ETV7 (Homo sapiens, UniProt Q9Y603 1-341); settings: protein: recombinant; tags: N-terminal GST; dsDNA, one strand shown
# T10 sequence: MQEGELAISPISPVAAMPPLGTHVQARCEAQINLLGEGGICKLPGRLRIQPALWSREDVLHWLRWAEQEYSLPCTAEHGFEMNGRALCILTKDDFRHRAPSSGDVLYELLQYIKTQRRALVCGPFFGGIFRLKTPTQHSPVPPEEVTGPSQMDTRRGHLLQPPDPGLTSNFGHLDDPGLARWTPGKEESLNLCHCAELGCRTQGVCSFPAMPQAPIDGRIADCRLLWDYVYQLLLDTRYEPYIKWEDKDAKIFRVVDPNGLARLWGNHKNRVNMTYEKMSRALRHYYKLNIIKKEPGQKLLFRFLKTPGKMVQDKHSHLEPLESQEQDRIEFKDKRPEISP
# Method in brief: as §1
# ELF5 = target: T11, ELF5 (Homo sapiens, UniProt Q9UKW6-2 1-255); settings: protein: recombinant; tags: N-terminal GST; dsDNA, one strand shown
# T11 sequence: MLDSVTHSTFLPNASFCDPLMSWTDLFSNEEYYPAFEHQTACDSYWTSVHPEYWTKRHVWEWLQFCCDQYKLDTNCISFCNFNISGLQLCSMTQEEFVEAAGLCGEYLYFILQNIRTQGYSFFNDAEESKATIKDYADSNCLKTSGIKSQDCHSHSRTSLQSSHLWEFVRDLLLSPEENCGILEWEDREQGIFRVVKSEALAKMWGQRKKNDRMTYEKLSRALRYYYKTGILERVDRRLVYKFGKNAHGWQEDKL
# Method in brief: as §1
# ETV3 = target: T12, ETV3 (Homo sapiens, UniProt P41162-2 1-143); settings: protein: recombinant; tags: N-terminal GST; dsDNA, one strand shown
# T12 sequence: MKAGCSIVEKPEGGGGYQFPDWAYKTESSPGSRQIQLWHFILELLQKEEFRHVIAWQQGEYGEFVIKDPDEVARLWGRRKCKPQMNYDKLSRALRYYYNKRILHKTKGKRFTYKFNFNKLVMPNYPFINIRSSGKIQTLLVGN
# Method in brief: as §1
# ETV6 = ETV6 (Homo sapiens, UniProt P41212 1-452); settings: protein: recombinant; tags: N-terminal GST; dsDNA, one strand shown
# Method in brief: as §1
# ETV6, sequence (P41212 whole entry): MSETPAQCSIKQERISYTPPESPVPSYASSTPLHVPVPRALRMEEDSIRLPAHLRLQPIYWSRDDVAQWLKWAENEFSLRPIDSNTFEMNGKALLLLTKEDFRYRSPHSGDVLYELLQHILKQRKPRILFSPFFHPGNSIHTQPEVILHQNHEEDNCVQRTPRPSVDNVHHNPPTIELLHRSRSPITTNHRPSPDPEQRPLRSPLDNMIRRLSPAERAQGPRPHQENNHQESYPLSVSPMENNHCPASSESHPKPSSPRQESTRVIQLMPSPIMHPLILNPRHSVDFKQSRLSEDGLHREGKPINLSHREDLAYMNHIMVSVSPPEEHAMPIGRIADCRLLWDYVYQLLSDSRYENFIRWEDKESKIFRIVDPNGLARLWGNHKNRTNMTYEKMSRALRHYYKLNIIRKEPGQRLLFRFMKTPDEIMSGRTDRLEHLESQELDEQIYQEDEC
# ETV1, sequence (P50549 whole entry): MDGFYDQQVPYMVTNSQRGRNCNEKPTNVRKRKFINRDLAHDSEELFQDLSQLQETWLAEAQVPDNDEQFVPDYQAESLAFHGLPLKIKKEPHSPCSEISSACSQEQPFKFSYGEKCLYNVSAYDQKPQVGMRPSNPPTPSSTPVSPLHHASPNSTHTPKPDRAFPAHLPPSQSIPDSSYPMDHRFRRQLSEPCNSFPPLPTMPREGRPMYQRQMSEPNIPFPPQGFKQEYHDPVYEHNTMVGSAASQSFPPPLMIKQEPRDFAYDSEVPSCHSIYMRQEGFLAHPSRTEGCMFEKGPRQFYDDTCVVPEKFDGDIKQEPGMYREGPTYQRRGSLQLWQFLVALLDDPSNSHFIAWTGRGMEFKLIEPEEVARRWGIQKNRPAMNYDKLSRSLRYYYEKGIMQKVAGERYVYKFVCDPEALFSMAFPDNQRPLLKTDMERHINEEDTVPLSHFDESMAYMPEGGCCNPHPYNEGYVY
# ETV5, sequence (P41161 whole entry): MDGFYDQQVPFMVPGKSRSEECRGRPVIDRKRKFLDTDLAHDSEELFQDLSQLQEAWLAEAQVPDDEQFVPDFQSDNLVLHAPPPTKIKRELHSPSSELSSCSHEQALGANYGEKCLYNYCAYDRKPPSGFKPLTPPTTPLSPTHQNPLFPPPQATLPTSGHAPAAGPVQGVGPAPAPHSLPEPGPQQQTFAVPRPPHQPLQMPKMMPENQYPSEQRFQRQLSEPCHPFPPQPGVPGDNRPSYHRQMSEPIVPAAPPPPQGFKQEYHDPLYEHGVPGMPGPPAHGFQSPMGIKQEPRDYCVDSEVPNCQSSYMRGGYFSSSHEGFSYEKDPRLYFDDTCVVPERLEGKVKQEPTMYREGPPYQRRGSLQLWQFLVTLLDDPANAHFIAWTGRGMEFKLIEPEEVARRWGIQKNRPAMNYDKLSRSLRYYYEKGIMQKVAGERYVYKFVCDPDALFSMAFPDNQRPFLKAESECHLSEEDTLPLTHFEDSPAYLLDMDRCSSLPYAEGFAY
# ELF4, sequence (Q99607 whole entry): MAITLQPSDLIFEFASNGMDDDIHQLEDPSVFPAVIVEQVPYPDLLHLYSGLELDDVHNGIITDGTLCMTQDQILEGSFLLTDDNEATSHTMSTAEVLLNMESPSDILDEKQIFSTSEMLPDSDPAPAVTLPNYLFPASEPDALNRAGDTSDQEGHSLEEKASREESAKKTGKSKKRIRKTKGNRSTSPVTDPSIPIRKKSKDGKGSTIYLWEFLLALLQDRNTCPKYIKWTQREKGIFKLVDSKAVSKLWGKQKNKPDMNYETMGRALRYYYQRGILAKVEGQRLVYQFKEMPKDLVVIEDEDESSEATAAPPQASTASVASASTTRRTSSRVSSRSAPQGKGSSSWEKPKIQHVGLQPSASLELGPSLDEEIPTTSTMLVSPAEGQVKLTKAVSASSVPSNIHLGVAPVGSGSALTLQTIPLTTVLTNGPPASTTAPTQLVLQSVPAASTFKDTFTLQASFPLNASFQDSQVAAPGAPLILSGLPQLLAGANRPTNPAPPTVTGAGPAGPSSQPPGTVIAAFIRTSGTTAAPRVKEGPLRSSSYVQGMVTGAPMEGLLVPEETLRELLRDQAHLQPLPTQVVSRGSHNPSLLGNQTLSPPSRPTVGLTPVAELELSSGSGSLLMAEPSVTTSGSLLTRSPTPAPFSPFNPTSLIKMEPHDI
# HSF1, sequence (Q00613 whole entry): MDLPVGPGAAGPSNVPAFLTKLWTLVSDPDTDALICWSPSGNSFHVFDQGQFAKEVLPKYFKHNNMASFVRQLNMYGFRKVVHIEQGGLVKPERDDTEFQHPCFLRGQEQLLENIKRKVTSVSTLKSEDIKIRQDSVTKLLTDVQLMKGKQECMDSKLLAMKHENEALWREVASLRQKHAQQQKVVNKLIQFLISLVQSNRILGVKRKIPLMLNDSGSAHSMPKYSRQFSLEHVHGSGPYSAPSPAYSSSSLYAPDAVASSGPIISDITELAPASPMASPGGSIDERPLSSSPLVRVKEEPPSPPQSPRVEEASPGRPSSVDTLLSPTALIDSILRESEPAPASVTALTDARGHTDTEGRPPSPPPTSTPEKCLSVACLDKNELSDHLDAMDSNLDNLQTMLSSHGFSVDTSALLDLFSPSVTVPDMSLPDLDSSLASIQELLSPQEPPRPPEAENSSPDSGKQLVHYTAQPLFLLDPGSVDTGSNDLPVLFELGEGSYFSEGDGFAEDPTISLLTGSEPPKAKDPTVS
sequence,measurement,setting,value
CTGACA,binding signal,FEV,"1.19 fold enrichment (6-mer frequency, TF over GST control)"
same,binding signal,ETV5,"1.22 fold enrichment (6-mer frequency, TF over GST control)"
same,binding signal,HSF1,"1.01 fold enrichment (6-mer frequency, TF over GST control)"
same,binding signal,SPIC,"1.03 fold enrichment (6-mer frequency, TF over GST control)"
same,binding signal,ELF4,"1.27 fold enrichment (6-mer frequency, TF over GST control)"
same,binding signal,ELK4,"1.29 fold enrichment (6-mer frequency, TF over GST control)"
same,binding signal,ETV2,"1.2 fold enrichment (6-mer frequency, TF over GST control)"
same,binding signal,ELF3,"1.25 fold enrichment (6-mer frequency, TF over GST control)"
same,binding signal,ETV1,"1.19 fold enrichment (6-mer frequency, TF over GST control)"
same,binding signal,ERF,"1.21 fold enrichment (6-mer frequency, TF over GST control)"
same,binding signal,ETV3L,"1.34 fold enrichment (6-mer frequency, TF over GST control)"
same,binding signal,ETS2,"1.22 fold enrichment (6-mer frequency, TF over GST control)"
same,binding signal,SPDEF,"1.24 fold enrichment (6-mer frequency, TF over GST control)"
same,binding signal,ETV7,"1.37 fold enrichment (6-mer frequency, TF over GST control)"
same,binding signal,ELF5,"1.26 fold enrichment (6-mer frequency, TF over GST control)"
same,binding signal,ETV3,"1.24 fold enrichment (6-mer frequency, TF over GST control)"
same,binding signal,ETV6,"1.24 fold enrichment (6-mer frequency, TF over GST control)"
